Results from PubChem BioAssay AID584 (National Center for Advancing Translational Sciences (NCATS), 2007).
About 65 (0.09%) of roughly 71,000 compounds were called active. Many of the other results were omitted from the sample, so actives are more common in it than they were. A number with no mark means an inactive call. Calls come from the whole dose curve; as a rule, active = well fitted curve in the direction sought with a large enough effect; inconclusive = small, poorly fitted or top-dose-only effect; inactive = flat fitted curve, though single readings scatter.
% is set by controls: 0 for no effect and ±100 for the full control effect.

The molecules below were run against Beta-lactamase (Escherichia coli (strain K12)) (UniProt P00811) (assay: Promiscuous and Specific Inhibitors of AmpC Beta-Lactamase (assay with detergent)). Conditions: purified AmpC, nitrocefin hydrolysis with detergent; series mostly up to 28.7 µM; activity change, negative = inhibition: at the top concentration.
Chain of Beta-lactamase (Escherichia coli (strain K12)) (P00811 whole entry, looked up): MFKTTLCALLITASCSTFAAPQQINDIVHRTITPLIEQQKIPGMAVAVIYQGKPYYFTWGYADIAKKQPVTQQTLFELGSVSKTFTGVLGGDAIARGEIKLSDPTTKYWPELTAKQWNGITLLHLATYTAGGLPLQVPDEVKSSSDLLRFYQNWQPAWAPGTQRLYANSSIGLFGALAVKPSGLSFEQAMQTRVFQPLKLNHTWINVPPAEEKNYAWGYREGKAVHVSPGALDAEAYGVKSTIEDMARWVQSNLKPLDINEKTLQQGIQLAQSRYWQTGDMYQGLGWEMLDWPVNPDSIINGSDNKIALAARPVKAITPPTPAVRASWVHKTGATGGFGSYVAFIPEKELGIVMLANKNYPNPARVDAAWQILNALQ
Procedure: NIH Molecular Libraries Screening Centers Network [MLSCN]
NIH Chemical Genomics Center [NCGC]
PI Name: Shoichet, Brian K.
This aggregation profiling approach exploits the sensitivity of aggregate formation to detergent. Inhibition of b-lactamase is measured in the presence and absence of 0.01% Triton X-100. This particular assay had the prescence of 0.01% Triton X-100. See Pubchem assay "Promiscuous and Specific Inhibitors of AmpC Beta-Lactamase (assay without detergent)" for related screen. Compounds that inhibit only in the absence of detergent are considered likely promiscuous aggregators.
A screen of 1,030 compounds was performed in Brian Shoichet's lab in 96-well format. AmpC activity was measured by following the absorbance at 480 nm. Nitrocefin is a chromogenic substrate: while nitrocefin is yellow (lmax 390 nm), the product of its hydrolysis is red (lmax 486 nm, 17,000 M-1). AmpC beta lactamase was provided by Brian Shoichet and Brian Feng, UCSF.
NCGC Assay Protocol Summary:
20 mM phosphate buffer, pH 7.0
Triton X-100: No Detergent screen: 0.0001%, Detergent screen: 0.01%.
Buffer in columns 3 and 4 as negative control (no enzyme).
5.3 nM AmpC in columns 1, 2, 5-48. Titration of UCSF compound 9 control (from 10 mM, then 1:2) pin-transferred to column 2. Column 1 is neutral (100% activity).
Six uL of reagents were dispensed to 1536-well Greiner black clear bottom plates. Compounds and controls (23 nL) were transferred via Kalypsys PinTool. The plates were incubated for 15 min at room temperature, and then 2 uL of 800 uM solution of nitrocefin was added to start the reaction. The plates were immediately transferred to and read every 20 seconds for 4 min on ViewLux (Perkin-Elmer) High-throughput CCD imager using 480 nm absorbance protocol. During dispense, reagent bottles were kept submerged into 4 deg C water bath.
Keywords: NIH Roadmap, MLSCN, MLI, MLSMR, qHTS, NCGC, AmpC Beta-Lactamase, Aggregation
In the case of `O=C(CCn1c(=O)oc2ccccc21)Nc1ccon1`, the “activity change, negative = inhibition” value is reported as 2.22%. `NCCNCC1CCNCC1` gave an activity change, negative = inhibition of -0.8% [at 5.75 µM]. For `CC(=O)Oc1cccc(N2C(=O)CC(Nc3ccc(N4CCOCC4)cc3)C2=O)c1` (stereo not drawn), the “activity change, negative = inhibition” value was -7.46%. For `Cn1cccc1C1(C(F)(F)F)NCCNC1=O` (stereo not drawn), the “activity change, negative = inhibition” value was -0.082%. In the case of `CCS(=O)(=O)n1nc(-c2ccccc2)nc1SCc1ccccc1`, the “activity change, negative = inhibition” value is reported as -2.9%. In the case of `Nc1nonc1-c1noc(-c2ccc(Br)o2)n1`, the “activity change, negative = inhibition” value is reported as -1.42%. For `CCOc1ccc(OCC)c(NC(=O)CSc2nnc(Cn3cnc4ccccc43)n2C)c1`, the “activity change, negative = inhibition” value was -2.84%. With `Cc1ccc(-c2ccc(=O)n(CC(=O)NCCCN3CCCCC3)n2)cc1` the “activity change, negative = inhibition” value was -2.99%. `COc1ccc2oc(=O)c(C(=O)O)cc2c1` was tested, and the “activity change, negative = inhibition” value was -3.06%. For `COc1ccc(C)c(Cn2c(-c3nonc3N)nc3ccccc32)c1`, the “activity change, negative = inhibition” value was -2.41%. `CC(C)Cc1ccc(S(=O)(=O)N2CCN(C(=O)c3ccco3)CC2)cc1` was tested, and the “activity change, negative = inhibition” value was -7.76%. With `O=C(O)C(=O)Cc1ccc2c(c1)OCO2` the activity change, negative = inhibition was -2% [at 5.75 µM]. In the case of `CC/C(=N\O)C(C)(C)/[N+]([O-])=C/c1ccc(Br)cc1`, the “activity change, negative = inhibition” value is reported as -3.57%. For `COc1cc(C2C(C(=O)Nc3ccc(F)cc3)=C(C)Nc3nc(CCCO)nn32)cc(OC)c1OC` (stereo not drawn), the “activity change, negative = inhibition” value was 9.75%. For `C[C@@H](C(=O)Nc1ccc2ccccc2c1)[C@@H]1C[C@@]1(C)[C@@H](NC(=O)c1cccnc1)c1ccccc1`, the “activity change, negative = inhibition” value was -2.3%. In the case of `O=C(CN1C(=O)CCC1=O)Nc1ccc(S(=O)(=O)N2CCOCC2)cc1`, the “activity change, negative = inhibition” value is reported as -0.675%. With `CCN(CC(=O)NC(C)C)C(=O)CCNC(=O)c1ccc(Cl)cc1` the “activity change, negative = inhibition” value was -4.89%. With `CC(=O)NC(Cc1ccc(F)cc1)C(=O)O` (stereo not drawn) the “activity change, negative = inhibition” value was 1.35%. In the case of `O=c1[nH]c(=O)n([C@H]2C[C@H](O)[C@H](CO)O2)cc1Br`, the “activity change, negative = inhibition” value is reported as -1.6%. With `O=C(NCc1ccccn1)c1cc2ccccc2oc1=O` the “activity change, negative = inhibition” value was -3.08%. With `c1ccc(Nc2n[nH]nc2-c2ccccc2)cc1` the “activity change, negative = inhibition” value was -5.69%. For `COC(=O)c1nc(NC(=O)c2ccc(Cl)cc2)n[nH]1`, the “activity change, negative = inhibition” value was 1.67%. For `COC(=O)c1sc(=S)n(-c2ccccc2)c1N`, the “activity change, negative = inhibition” value was -0.579%. `COc1ccc(C(=O)Nc2c(N)nc(SCC(=O)N3CCC(C)CC3)[nH]c2=O)cc1OC` was tested, and the “activity change, negative = inhibition” value was 6.59%. `c1nnc2c3c4c(sc3ncn12)CCC4` was tested, and the “activity change, negative = inhibition” value was 2.4%. `COc1ccc(S(=O)(=O)N2CCCC(C(=O)N3CCN(C)CC3)C2)cc1C` (stereo not drawn) was tested, and the “activity change, negative = inhibition” value was 0.3%. For `COc1ccc(-n2ncc3c(N4CCCc5ccccc54)ncnc32)cc1`, the “activity change, negative = inhibition” value was -4.66%. `CCCCc1nc2ccccc2c(NC(=O)CN2CCN(C)CC2)c1CCC` was tested, and the “activity change, negative = inhibition” value was -6.24%. With `NCC[Se][Se]CCN` the “activity change, negative = inhibition” value was -3% [at 5.75 µM]. For `CCCCOc1ccc(C(=O)NCc2ccco2)cc1`, the “activity change, negative = inhibition” value was 8.19%. For `CCCC(=O)C1=C(N(C)c2ccccc2)CC(C)(C)C(C(=O)OC)C1=O` (stereo not drawn), the “activity change, negative = inhibition” value was -2.7%. With `COc1ccc(-c2nc3cnc(N(C)C)nc3n(Cc3cccs3)c2=O)cc1` the “activity change, negative = inhibition” value was -2.8%. For `CCC(=O)Nc1ccccc1N1CCN(S(C)(=O)=O)CC1`, the “activity change, negative = inhibition” value was -0.929%. In the case of `CC1CCN(Cc2nc3c(c(=O)n(C)c(=O)n3C)n2CCc2ccccc2)CC1`, the “activity change, negative = inhibition” value is reported as 13.7%. For `CCOC(=O)C(C(=O)OCC)C(C#N)c1ccccc1` (stereo not drawn), the “activity change, negative = inhibition” value was 14.3%. For `CCn1c(=O)cc(SCC(=O)NCc2ccc3c(c2)OCO3)c2ccccc21`, the “activity change, negative = inhibition” value was 2.33%. For `Cc1cn(C2C=CC(CO)O2)c(=O)[nH]c1=O` (stereo not drawn), the “activity change, negative = inhibition” value was -3.11%. `COc1cc(C2C(C#N)=C(C)NC3=C2C(=O)CC(C)(C)C3)ccc1O` (stereo not drawn) was tested, and the “activity change, negative = inhibition” value was -0.562%. `Cc1ccc(S(=O)(=O)N2CCC(C(=O)N[C@@H](C)C(=O)NCc3ccccc3)CC2)cc1` was tested, and the activity change, negative = inhibition was “inactive”. For `O=C(CCCn1c(=O)oc2ccccc21)Nc1cccnc1`, the “activity change, negative = inhibition” value was -2.89%. In the case of `CCOC(=O)c1cccc(NC(=O)CN(c2ccc(C)cc2)S(=O)(=O)c2c(C)noc2C)c1`, the “activity change, negative = inhibition” value is reported as -3.74%. With `CC(C)c1ccc(NS(=O)(=O)c2cn(C)c(=O)n(C)c2=O)cc1` the “activity change, negative = inhibition” value was 9.52%. With `Cc1ccc2c(CSc3nncs3)cc(=O)oc2c1` the “activity change, negative = inhibition” value was 13.6%. `COc1ccc(CCNC(=O)CSc2nc(C)nc3c2oc2ccccc23)cc1OC` was tested, and the “activity change, negative = inhibition” value was -0.64%. `CSCCC(NC(N)=O)C(=O)N(C)CC(=O)Nc1ccc(C)cc1` (stereo not drawn) was tested, and the “activity change, negative = inhibition” value was 0.529%. `CCCn1c(SCC(N)=O)nnc1C(C)C` was tested, and the “activity change, negative = inhibition” value was -2.16%. Work on `CC(C)c1cc(CN(C)C)c(O)c(C(C)(C)C)c1` yielded an activity change, negative = inhibition of -4.5% [at 5.75 µM]. With `Cc1ccc(Oc2ccc(N)cc2)cc1` the “activity change, negative = inhibition” value was -6.72%. In the case of `COc1ccccc1-c1nc(C(F)(F)F)c(OC)o1`, the “activity change, negative = inhibition” value is reported as -3.4%. In the case of `C=CCOc1ccc(C2/C(=C(\O)c3c(C)[nH]c(C(=O)OC)c3C)C(=O)C(=O)N2CCN(C)C)cc1` (stereo not drawn), the “activity change, negative = inhibition” value is reported as -1.73%. For `CCOC(=O)C1CCN(C(=O)C2CCN(S(=O)(=O)N3CCCC3)CC2)CC1`, the “activity change, negative = inhibition” value was -0.132%. With `Cc1cccc(C)c1NC(=O)N1CC=C(n2c(=O)[nH]c3ccccc32)CC1` the “activity change, negative = inhibition” value was -0.392%. In the case of `COc1cccc(NC(=O)c2ccccc2SC)c1`, the “activity change, negative = inhibition” value is reported as -2.07%.
